Bioassay records as filed in PubChem.
Cycloheximide cs = Cycloheximide Counterscreen for Small Molecule Inhibitors of Shiga Toxin | max response, % | 12% of 300,000 active | cell reporter, cycloheximide protein synthesis inhibition counterscreen; in the data active = max response mostly above about 13%, no sharp cut-off; inactive = mostly below about 14%; also: read at 38.3 µM for the half of the compounds with a filed dose; 0% is about no effect
Pf growth 48h = Primary qHTS for delayed death inhibitors of the malarial parasite plastid, 48 hour incubation. P. falciparum luciferase growth in erythrocytes, 48 h. Potency, µM (highest dose often 28.7 µM), for the others: at the top dose activity change, negative = inhibition, hits mostly inhibitors. 5.9% of 310,000 active. AID 504832, 2011; also: potency is read from the fitted curve at half-maximal effect; % is scaled to controls: 0 for no effect and ±100 for the full control effect
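In quantitative HTS format, infected erythrocytes bearing luciferase-reporter parasites were treated for a single generation at 37 C. Luminescence after adding detection reagent served as the growth measure.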
HCV inh = qHTS Assay for Inhibitors of Hepatitis C Virus (HCV); Huh7.5.1 HCVcc-Cre infection, luciferase reporter, 44 h; Potency, µM (top dose mostly 41.8 µM), inactives show top-dose activity change, negative = inhibition, most hits filed as inhibitors; 3.4% of 340,000 active; AID 651820, 2012; also: potency is read from the fitted curve at half-maximal effect; % is scaled to controls: 0 for no effect and ±100 for the full control effect
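After 44 h co-culture of compound, cells and HCVcc-Cre (~0.5 moi), substrate is added for 15 min at room temperature and luciferase measured over 15 sec. Cells were seeded at 1,000/well and pre-cultured 4 h.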
AMA1-RON2 inh = qHTS for Inhibitors of AMA1-RON; Towards Development of Antimalarial Drug Lead: Primary Screen. AlphaScreen AMA1-biotinylated RON2 peptide binding. Potency, µM (doses to about 58.2 µM), without a hit: at the top dose activity change, negative = inhibition, most hits filed as inhibitors. 0.2% of 360,000 active. AID 720542, 2013;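 also: potency is read from the fitted curve at half-maximal effect; 0% = vehicle wells and -100% = peptide control; nearly all actives have a fitted effect of over 45% in size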
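AMA1 (3D7) with his tag at 25 nM final met compounds first, then biotinylated RON2 peptide at 25 nM; detection used donor plus acceptor beads, 10 µg/mL apiece, read by AlphaScreen after 30 min at room temperature.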
Shiga inhibitor = A qHTS for Small Molecule Inhibitors of Shiga Toxin; Vero cells, Shiga toxin protein synthesis inhibition reporter; 9.2% of 290,000 active; inhibition, % at 38.7 µM; in the data active = inhibition mostly above about 28%, no sharp cut-off; inactive = mostly below about 43%; also: 0% is about no effect
Pf growth 96h = Primary qHTS for delayed death inhibitors of the malarial parasite plastid, 96 hour incubation. P. falciparum luciferase reporter growth, 96 h. Potency, µM (series often up to 28.7 µM), inactives show at the top dose activity change, negative = inhibition, hits mostly inhibitors. 6.9% of 320,000 active; also: potency is read from the fitted curve at half-maximal effect; % is scaled to controls: 0 for no effect and ±100 for the full control effect
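Readout is luminescence from an integrated firefly luciferase in P. falciparum. Red cells, 2% hematocrit and 0.05% parasitemia final, were cultured with compound through two parasite generations (96 hours) at 37 C, 5% CO2.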
An asterisk follows results filed as active; ? = inconclusive; . = not tested or not shown. An excerpt weighted towards active compounds, which were near 21% of everything screened. Unless noted, calls follow the shape of the dose curve; as a rule, active = well fitted curve in the direction sought with a large enough effect; inconclusive = small, poorly fitted or top-dose-only effect, or another doubt; inactive = no such curve, though single readings can be large; an effect the other way counts as inactive or inconclusive.

SMILES	Cycloheximide cs	Pf growth 48h	HCV inh	AMA1-RON2 inh	Shiga inhibitor	Pf growth 96h
CCCCN(C)C(=O)CCC(=O)Nc1ccc2nc(N3CCN(C)CC3)cc(C)c2c1	1	14%	?	5%	-9	-3%
Cc1cccc2sc(N(CCCN(C)C)C(=O)CN3C(=O)c4ccccc4C3=O)nc12	-2	25%	-23%	0%	-19	55%
COc1ccc(CNC(=O)CS(=O)Cc2nc(-c3ccc(C)cc3)oc2C)cc1 (stereo unspecified)	-1	.	-12%	0%	-11	7.4µM*
O=C(/C(=C/O)N=Nc1ccccc1Cl)c1ccccc1	31*	?	?	?	98	?
Cc1cccc(NC(=O)CCC2CCN(Cc3nccs3)CC2)c1	9	-25%	-15%	10%	27	9.3µM*
O=C(NCc1c(Cl)cccc1Cl)c1[nH]c(C(F)(F)F)nc1-c1ccccc1	.	.	.	55%	.	.
COCCn1c(C)cc(C(=O)CSc2nc(C)cc(C)c2C#N)c1C	-6	?	?	-7%	-23	.
O=C(Nc1nsc(-c2ccccc2)n1)c1ccc(F)cc1	32*	166%	?	24%	74*	?
O=C(c1ccco1)c1cn(Cc2ccc(Cl)cc2)c2ccccc12	23*	.	?	-14%	38	35%
O=C(O)c1ccccc1N1C(=O)c2cccc3cccc(c23)C1=O	-2	15%	28%	14%	15	8.3µM*
COC(=O)Cn1c2ccc(OC)cc2c2nc(C)sc21	14	11%	6%	1%	12	33%
Cc1cccc(-n2c(C)nc3ccccc3c2=O)n1	14	65%	4%	-3%	24	5.2µM*
O=C(NNC(=O)c1ccccc1F)c1ccc2[nH]c(=O)c(=O)[nH]c2c1	34*	?	23%	-19%	41*	36%
CC(C)(C)c1ccc(O)c(N=Cc2c(O)ccc3ccccc23)c1	4	?	?	27%	9	?
CC(C)C[C@H](NC(=O)NC1CCCc2ccccc21)C(=O)O (stereo partly specified)	-3	2.3µM*	7%	5%	2	17%
C=CCSc1nc(N2CCOCC2)c2c(c1C#N)CC(C)(C)N(C)C2	-1	?	-25%	4%	-13	?
CSc1ccccc1NC(=O)Nc1ccccc1Cl	24*	-5%	-10%	-23%	38	60%
CCOc1ccc(/C=C2/Sc3ccc(C(=O)N4CCOCC4)cc3N(C)C2=O)cc1OC	9	9.3µM*	?	-4%	-2	9%
COc1ccc2oc(=O)c(/C(C)=N/Nc3ccccc3)cc2c1	6	17%	-6%	4%	21	-21%
C/C(=N\NC(=O)c1cc(O)ccc1O)c1cccc(NC(=O)c2ccc(Cl)cc2)c1	47*	?	?	-18%	78*	?
Nc1nnc(SCC(=O)Nc2cccc(S(N)(=O)=O)c2)s1	-1	8%	17%	6%	-10	19%
Cc1ccc(-c2csc(NC(=O)c3ccc(F)cc3)c2C(=O)O)cc1	40*	5%	19%	6%	94*	3%
O=C(NCCN1C(=O)S/C(=C\c2cccnc2)C1=O)c1cc(S(=O)(=O)N2CCOCC2)ccc1F	-1	-6%	-10%	-5%	-10	-6%
CCCCn1c(N)c(N(CCOC)C(=O)CSc2nnc(C)n2-c2ccc(OC)cc2)c(=O)[nH]c1=O	.	2%	0%	-7%	.	0%
CC(=O)Nc1ccc(CN(C)CC2CCCN(CCc3cccc(C(F)(F)F)c3)C2)cc1 (stereo unspecified)	-1	4.1µM*	1.4µM*	-20%	-6	?
SMILES	Cycloheximide cs	Pf growth 48h	HCV inh	AMA1-RON2 inh	Shiga inhibitor	Pf growth 96h
COc1ccc(NC(=O)CN(C)C(=O)c2cn(-c3ccccc3)nc2-c2cccnc2)cc1	.	8.3µM*	-3%	76%	.	?
COc1ccc(C(CNC(=O)COc2ccc(Cl)c(C)c2)N2CCCCC2)cc1 (stereo unspecified)	-2	?	?	0%	-3	7%
CC1C(=O)N2CCCc3cc(S(=O)(=O)Nc4ccccc4C(N)=O)cc1c32 (stereo unspecified)	.	?	6%	-7%	.	0%
Cc1cc(Br)ccc1NC(=O)C1CCN(S(=O)(=O)c2cnc[nH]2)CC1	0	-14%	4%	-7%	-1	90%
C/C=C/C=C/C(=O)N1CC[C@]23c4ccccc4N[C@H]4N(C)c5cccc6c5[C@]42CCN([C@H]6C2OC2(C)C)[C@H]13 (stereo partly specified)	-3	12µM*	?	?	-5	38%
CCOC(=O)c1c(NC(=O)CSc2nc3cc(Cl)ccc3c(=O)n2Cc2ccco2)sc(C(=O)N(C)C)c1C	-1	5.9µM*	?	62%	5	4.1µM*
Cc1cccc(C)c1NC(=O)CN(C)C(=O)c1ccc(-c2cccc(C(F)(F)F)c2)o1	.	12µM*	?	-20%	.	?
C/C(=N/NC(=O)c1ccco1)c1cccc(NC(=O)c2ccc(C)o2)c1	41*	8%	-6%	14%	122*	-15%
CCCC1=Nc2cc(C(=O)N3CCC(C(N)=O)CC3)ccc2Sc2ccccc21	-4	?	7%	6%	17	?
O=C(c1ccc(N2C(=O)C3C4CC(C(Br)C4Br)C3C2=O)cc1)N1CCCCC1 (stereo unspecified)	-3	?	12%	-9%	-3	71%
Cc1ccc(-c2cc(C(=O)N3CCCCCC3)no2)cc1	48*	255%	6%	-19%	102*	?
